Assay [1] in a line: qHTS assay to test for compound auto fluorescence at 535 nm (green) in HEK293 cells (AID 720680). A general note: Quantitative high-throughput screening tests each substance at several concentrations.
Assay [2] can be described thus: qHTS assay to test for compound auto fluorescence at 460 nm (blue) in HEK293 cell free culture (AID 720681). An outline of the steps: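 Compounds were added to cell-free DMEM with 10% FBS and fluorescence read directly. The blue channel used 405 nm excitation and 460 nm emission, with triamterene as the reference fluorophore.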
Assay [3] in a line: qHTS assay to test for compound auto fluorescence at 535 nm (green) in HEK293 cell free culture (AID 720682). An outline of the steps:
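Intrinsic compound fluorescence is measured in culture medium containing 10% FBS, with excitation at 485 nm and detection at 535 nm, referenced to fluorescein.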

Assay [4] is described as follows: qHTS assay to test for compound auto fluorescence at 590 nm (red) in HEK293 cell free culture (AID 720683). An outline of the steps:
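Cell-free wells of DMEM with 10% FBS received compound, and intrinsic fluorescence was read at excitation/emission 540/590 nm. Values expressed as equivalence to Rose Bengal sodium.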

Assay [5] can be described thus: qHTS assay to test for compound auto fluorescence at 590 nm (red) in HepG2 cell free culture (AID 720684). An outline of the steps:
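Auto fluorescence equivalency versus Rose Bengal sodium, red channel Ex/Em 540/590 nm; compounds in cell-free MEM/10% FBS; DMSO vehicle control.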

Assay [6] is described as follows: qHTS assay to test for compound auto fluorescence at 460 nm (blue) in HepG2 cell free culture (AID 720685). The method, boiled down: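 Cell-free plates of MEM plus 10% FBS received 23 nL compound or DMSO vehicle; blue-channel (405/460 nm) intensity scored against triamterene as reference fluorophore.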
Assay [7] in a line: qHTS assay to test for compound auto fluorescence at 535 nm (green) in HepG2 cell free culture (AID 720686).
Assay [8] can be described thus: qHTS assay to test for compound auto fluorescence at 460 nm (blue) in HepG2 cells (AID 720687). The method, boiled down: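 HepG2 cells in MEM with 10% FBS, attached overnight at 37 C, were exposed to compound or DMSO for 1 hr at 37 C, 5% CO2. Blue fluorescence was read at 405/460 nm, with triamterene as reference fluorophore.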
Assay [9] is described as follows: qHTS assay for identifying genotoxic compounds that show differential cytotoxicity against isogenic chicken DT40 cell lines with known DNA damage response pathways - wild type cell line (AID 743012). Also: nearly all actives have a fitted effect of over 60% in size. Also: potency is read from the fitted curve at half-maximal effect. An outline of the steps: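 Luminescent ATP viability signal (CellTiter-Glo, 30 min RT) recorded after wild type DT40 cells were incubated with compounds for 40 h at 37 C/5% CO2.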

The nature of assay [10]: qHTS assay for identifying genotoxic compounds that show differential cytotoxicity against isogenic chicken DT40 cell lines with known DNA damage response pathways - Rev3 mutant cell line (AID 743014). Also: nearly all actives have a fitted effect of over 55% in size. Also: potency is read from the fitted curve at half-maximal effect.
The nature of assay [11]: qHTS assay for identifying genotoxic compounds that show differential cytotoxicity against isogenic chicken DT40 cell lines with known DNA damage response pathways - Rad54/Ku70 mutant cell line (AID 743015). Also: nearly all actives have a fitted effect of over 60% in size. Also: potency is read from the fitted curve at half-maximal effect.
The nature of assay [12]: qHTS assay to identify small molecule antagonists of the androgen receptor (AR) signaling pathway - cell viability counter screen (AID 743033; also: nearly all actives have a fitted effect of over 45% in size; also: potency is read from the fitted curve at half-maximal effect).
For assay [13], the target named is Glucocorticoid receptor (Homo sapiens) (UniProt P04150). Briefly: qHTS assay to identify small molecule agonists of the glucocorticoid receptor (GR) signaling pathway (AID 720691; active = well fitted activation curve with a large enough effect in the signal ratio in the repeat runs, not every such curve was filed as active; the % refers to the signal ratio). The method, boiled down:
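Cells: GR-bla HeLa, endogenous GR with stably integrated GRE-beta-lactamase reporter. Treatment 18 h, 37 C, compounds delivered in DMSO. Detection via LiveBLAzer B/G FRET substrate, 2 h RT, fluorescence intensity.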

The target is the same in assay [14]. In words: qHTS assay to identify small molecule antagonists of the glucocorticoid receptor (GR) signaling pathway (AID 720692; active = well fitted inhibition curve with a large enough effect in the signal ratio in the repeat runs, not every such curve was filed as active; the % refers to the signal ratio; also: potency is read from the fitted curve at half-maximal effect). An outline of the steps:
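Quantitative HTS in antagonist format: HeLa cells expressing endogenous GR and a stably integrated GRE-bla reporter, stimulated with 5 nM dexamethasone (final) alongside test compounds for 18 h.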

Assay [15] can be described thus: qHTS assay to identify small molecule antagonists of the androgen receptor (AR) signaling pathway using the MDA cell line - cell viability counter screen (AID 743041; also: nearly all actives have a fitted effect of over 45% in size). An outline of the steps: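 Compound exposure lasted 16 h at 37C in MDA-kb2 AR-luc cells stimulated with R1881. Protease-based CellTiter-Fluor reagent was applied for the final 30 min and fluorescence measured.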

Assay [16] in a line: qHTS assay to identify small molecule antagonists of the glucocorticoid receptor (GR) signaling pathway - cell viability counter screen (AID 720693). Also: nearly all actives have a fitted effect of over 55% in size.
In assay [17] the target is Androgen receptor (Homo sapiens) (UniProt P10275). In words: qHTS assay to identify small molecule antagonists of the androgen receptor (AR) signaling pathway (AID 743035; active = well fitted inhibition curve with a large enough effect in the signal ratio in the repeat runs, not every such curve was filed as active; the % refers to the signal ratio). The method, boiled down:
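Quantitative HTS of the Tox21 10K library used HEK293 AR-UAS-bla cells stimulated with R1881 alongside compound for 16 h at 37C, followed by beta-lactamase FRET detection (LiveBLAzer B/G, 2 h, RT).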

For assay [18] the target is unchanged. Briefly: qHTS assay to identify small molecule agonists of the androgen receptor (AR) signaling pathway (AID 743036; active = well fitted activation curve with a large enough effect in the signal ratio in the repeat runs, with a control signal flat, not every such curve was filed as active; the % refers to the signal ratio). An outline of the steps: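 Agonist activity was scored by beta-lactamase reporter fluorescence in stably transfected HEK293 cells exposed to compounds for 16 h at 37C and 5% CO2. Substrate loading took 2 h at room temperature.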
Assay [19] shares this target. In words: qHTS assay to identify small molecule agonists of the androgen receptor (AR) signaling pathway using the MDA cell line (AID 743040; also: nearly all actives have a fitted effect of over 20% in size). The method, boiled down:
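Testing was done with the MDA-kb2 AR-luc line, a human breast carcinoma stably transfected with MMTV-luciferase containing AR and GR response elements. Cells were exposed 16 h at 37C before ONE-Glo luminescence detection.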

Assay [20] shares this target. Briefly: qHTS assay to identify small molecule antagonists of the androgen receptor (AR) signaling pathway using the MDA cell line (AID 743042; also: nearly all actives have a fitted effect of over 55% in size). The method, boiled down:
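MDA-kb2 breast carcinoma cells carrying MMTV-luciferase (AR/GR responsive) were co-treated with compounds and the agonist R1881 for 16 h at 37C. Inhibition read as ONE-Glo luminescence; CellTiter-Fluor fluorescence measured in parallel for cytotoxicity.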

Values joined by “and” are separate entries in the source; they are usually repeats but may differ in a detail not shown here. Identical values can stand only once. Inconclusive results are not listed. Where a structure was tested more than once in an assay, its records may differ in their call. Active and inactive are the calls of the source. Unless noted, calls follow the shape of the dose curve; as a rule, active = well fitted curve in the direction sought with a large enough effect in the repeat runs; inconclusive = weak or mixed curves; inactive = no such curve, though single readings can be large; an effect the other way counts as inactive or inconclusive.

This is an account of results in PubChem BioAssay (Tox21).
% is scaled to controls: 0 for no effect and ±100 for the full control effect.

Glucocorticoid receptor (Homo sapiens), sequence (P04150 whole entry, looked up): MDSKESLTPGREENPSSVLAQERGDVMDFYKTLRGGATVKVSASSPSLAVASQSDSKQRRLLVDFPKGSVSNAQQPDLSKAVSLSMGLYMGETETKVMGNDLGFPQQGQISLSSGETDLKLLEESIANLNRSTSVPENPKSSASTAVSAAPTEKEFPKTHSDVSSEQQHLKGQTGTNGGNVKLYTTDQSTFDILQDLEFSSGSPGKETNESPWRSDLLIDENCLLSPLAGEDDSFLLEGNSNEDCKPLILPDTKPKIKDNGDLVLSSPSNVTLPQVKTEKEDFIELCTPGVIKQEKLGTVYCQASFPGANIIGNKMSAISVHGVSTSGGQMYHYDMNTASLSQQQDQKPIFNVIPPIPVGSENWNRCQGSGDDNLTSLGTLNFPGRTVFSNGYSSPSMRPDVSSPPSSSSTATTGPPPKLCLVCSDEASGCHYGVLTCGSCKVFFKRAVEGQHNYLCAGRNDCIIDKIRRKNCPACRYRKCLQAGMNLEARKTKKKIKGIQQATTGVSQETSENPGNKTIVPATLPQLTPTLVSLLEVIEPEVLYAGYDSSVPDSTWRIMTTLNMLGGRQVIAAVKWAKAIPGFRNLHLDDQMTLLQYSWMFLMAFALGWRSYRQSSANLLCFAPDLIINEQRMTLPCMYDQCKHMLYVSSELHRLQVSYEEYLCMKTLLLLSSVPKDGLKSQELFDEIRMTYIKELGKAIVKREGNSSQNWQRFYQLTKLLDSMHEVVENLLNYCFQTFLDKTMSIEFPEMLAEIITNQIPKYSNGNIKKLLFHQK
Androgen receptor (Homo sapiens), sequence (P10275 whole entry, looked up): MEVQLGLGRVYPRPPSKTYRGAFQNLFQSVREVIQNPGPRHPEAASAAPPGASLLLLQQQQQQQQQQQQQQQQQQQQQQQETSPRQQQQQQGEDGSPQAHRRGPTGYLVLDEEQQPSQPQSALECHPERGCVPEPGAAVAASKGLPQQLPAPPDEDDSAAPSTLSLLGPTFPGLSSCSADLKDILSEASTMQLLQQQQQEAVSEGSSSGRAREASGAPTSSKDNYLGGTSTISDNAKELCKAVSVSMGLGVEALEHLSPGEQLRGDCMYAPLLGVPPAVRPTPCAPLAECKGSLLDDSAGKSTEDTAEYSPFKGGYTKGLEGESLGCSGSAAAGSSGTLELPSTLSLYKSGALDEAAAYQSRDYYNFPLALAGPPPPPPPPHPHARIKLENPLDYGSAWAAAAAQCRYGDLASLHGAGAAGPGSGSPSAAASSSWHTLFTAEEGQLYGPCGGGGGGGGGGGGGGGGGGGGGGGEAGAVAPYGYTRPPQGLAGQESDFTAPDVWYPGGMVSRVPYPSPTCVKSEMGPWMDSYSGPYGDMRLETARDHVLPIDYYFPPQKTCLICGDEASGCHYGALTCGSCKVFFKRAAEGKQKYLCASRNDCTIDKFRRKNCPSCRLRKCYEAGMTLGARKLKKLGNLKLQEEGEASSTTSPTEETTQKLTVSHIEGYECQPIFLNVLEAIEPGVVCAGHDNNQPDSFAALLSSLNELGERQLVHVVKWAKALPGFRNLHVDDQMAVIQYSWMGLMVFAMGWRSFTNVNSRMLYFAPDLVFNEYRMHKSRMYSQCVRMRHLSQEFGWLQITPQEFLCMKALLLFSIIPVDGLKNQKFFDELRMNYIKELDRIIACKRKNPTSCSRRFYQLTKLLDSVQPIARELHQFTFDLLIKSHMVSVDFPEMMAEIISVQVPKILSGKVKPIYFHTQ

As to `CCCCCCCCCCCO`, the Potency entry in assay [1], in assay [3], in assay [4], in [5], in assay [7] and in assay [12] was “inactive” throughout. Also, the outcome in assay [2], in [6] and in assay [8] was inactive. Further, the Potency result in [9] was “inactive and 48.6 µM (active)”; in assay [10], “inactive and 54.5 µM (active)”; in assay [11], “inactive and 61.1 µM (active)”.

In the case of `C#C[C@]1(O)CC[C@H]2[C@@H]3CCC4=Cc5oncc5C[C@]4(C)[C@H]3CC[C@@]21C`, the Potency result in assay [1], in assay [3], in assay [4], in assay [5], in assay [7] and in assay [13] was “inactive” in each case. Moreover, in assay [15], the Potency result was “inactive”. The molecule was classed as inactive in [2] and in assay [6]. Also, the Potency in [14] is 5.35 µM (active); in assay [9], 9.69 µM (active); in assay [10], “inactive and 24.3 µM (active)”; in assay [11], 13.7 µM (active); in assay [12] it was “inactive and 38.9 µM (active)”.

For the molecule `NC=O`, the Potency result in [1], in assay [3], in [4], in assay [5], in [7] and in assay [16] was “inactive” in each case. The Potency result in assay [9], in [10], in assay [11] and in assay [12] was “inactive” in each case. In addition, the molecule was called inactive in assay [2] and in assay [6].

In the case of `Cc1cccc([N+](=O)[O-])c1C`, the Potency entry in assay [1], in [3], in assay [4], in assay [5], in assay [7] and in [9] was “inactive” each time. For the same molecule, the Potency result in assay [10], in assay [11], in assay [12], in assay [17], in assay [19] and in assay [20] was “inactive” each time. The outcome in assay [2], in assay [6], in [8] and in assay [18] was inactive.

In the case of `O=P(O)(O)O`, the Potency entry in assay [1], in [3], in assay [4], in assay [5], in assay [7] and in [13] was “inactive” in each case. Moreover, the Potency entry in assay [14], in assay [16], in [9], in assay [10], in assay [11] and in [12] was “inactive” each time. In addition, the call in assay [2] was inactive.

As to `CN(C)c1nc(N(C)C)nc(N(C)C)n1`, the fluorescence, % of fluorescein in assay [1] is 0.0818% [at 18.6 µM] (inactive) and -0.032% [at 3.72 µM] (inactive). The fluorescence, % of fluorescent control in assay [2] is 0.0543% [at 18.6 µM] (inactive) and 0.0026% [at 3.72 µM] (inactive); in assay [4], -0.0465% [at 18.6 µM] (inactive) and -0.254% [at 3.72 µM] (inactive); in assay [6] it was 0.0368% [at 18.6 µM] (inactive) and -0.0793% [at 3.72 µM] (inactive); in assay [8], 0.0942% [at 18.6 µM] (inactive) and -0.004% [at 3.72 µM] (inactive). The fluorescence, % of Rose Bengal in assay [5] was 0.0258% [at 18.6 µM] (inactive) and 0.364% [at 3.72 µM] (inactive). In addition, the fluorescence, % of fluorescein control in [7] is -0.0261% [at 18.6 µM] (inactive) and -0.0181% [at 3.72 µM] (inactive). Also, the Potency result in assay [13], in assay [14], in [16], in assay [9], in assay [10] and in [12] was “inactive” each time. Further, in assay [11], the activity change, negative = cytotoxicity was 0.358% [at 8.55 µM] (inactive).

Regarding `C#C[C@]1(O)CC[C@H]2[C@@H]3CCc4cc(OC)ccc4[C@H]3CC[C@@]21C`, the Potency entry in assay [1], in assay [3], in assay [4], in assay [5], in assay [7] and in [13] was “inactive” each time. Besides, the Potency entry in assay [12] and in assay [15] was “inactive” throughout. Besides, the molecule was called inactive in assay [2] and in assay [8]. Also, the Potency is 5.31 µM (active) and 3.86 µM (active) in assay [9]; 5.96 µM (active) and 4.86 µM (active) in assay [10]; 6.68 µM (active) and 6.86 µM (active) in assay [11].

On to `C=CC(C)(CCC=C(C)C)OC(C)=O` (stereo not drawn), for which the Potency entry in assay [1], in assay [3], in assay [4], in assay [5], in assay [7] and in [13] was “inactive” throughout. The Potency entry in assay [14], in assay [16], in [9], in assay [11] and in assay [12] was “inactive” throughout. The molecule was called inactive in assay [2]. Also, in assay [10], the Potency result was “inactive and 54.5 µM (active)”.

As for `O=C(COc1ccc(Cl)cc1)N1CCN(Cc2ccc3c(c2)OCO3)CC1`, the Potency entry in [1], in assay [3], in [4], in assay [5], in [7] and in [16] was “inactive” each time. Further, in [12], the Potency entry is “inactive”. For the same molecule, the outcome in [2] and in assay [8] was inactive. Also, the Potency was 29.8 µM (active) in [9]; 16.8 µM (active) and 54.5 µM (active) in assay [10]; 48.6 µM (active) in [11].

On to `CC(CCC(=O)O)(c1ccc(O)cc1)c1ccc(O)cc1`, for which the Potency result in assay [1], in [3], in assay [4], in assay [5], in assay [7] and in assay [13] was “inactive” throughout. Further, the Potency entry in [14], in assay [16], in [9], in assay [10], in assay [11] and in assay [12] was “inactive” each time. Moreover, in assay [15], the Potency result is “inactive”. Moreover, the molecule was called inactive in [2] and in assay [8].

In the case of `c1ccc2c(c1)Oc1ccccc1S2`, the Potency entry in assay [1], in [3], in assay [4], in [5], in [7] and in assay [13] was “inactive” throughout. The Potency result in assay [14], in [16], in [9], in [10], in assay [11] and in [12] was “inactive” throughout. Also, in [15], the Potency result is “inactive”. The outcome in assay [2] and in assay [8] was inactive.

With `O=[N+]([O-])c1ccc2c(c1)Cc1ccccc1-2`, the Potency entry in assay [1], in [3], in assay [4], in assay [5], in assay [7] and in assay [13] was “inactive” throughout. The Potency result in assay [9], in [10], in [11], in assay [12] and in assay [15] was “inactive” throughout. Moreover, in assay [2], the call was inactive.

For `OC1CCCCCCCCCCC1`, the Potency entry in assay [1], in assay [3], in [4], in assay [5], in [7] and in assay [13] was “inactive” each time. In addition, the Potency result in assay [14], in assay [16], in assay [9], in assay [10], in assay [11] and in assay [12] was “inactive” each time. Further, the molecule was classed as inactive in assay [2] and in assay [8].

`COC(=O)CCC(=O)OC`: the Potency entry in assay [1], in assay [3], in assay [4], in assay [5], in assay [7] and in assay [13] was “inactive” throughout. For the same molecule, the Potency entry in assay [14], in [9], in [10], in assay [11], in assay [12] and in assay [15] was “inactive” each time. Besides, the call in [2] was inactive.
